GDH-TPI inh = GDH-TPI coupling enzyme inhibitors, primary screen, artefact control for M. tuberculosis FBA inhibitor project, biochemical, absorbance, full deck | GDH-TPI coupled enzyme counterscreen, NADH absorbance | 360,000 compounds, 1.2% hits | AID 588335, 2011 | inhibition, % at 4.8 µM; in the data active = inhibition above about 30%;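 also: 0% = DMSO wells and 100% = wells lacking the enzyme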
Mtb FBA inh = Mtb FBA enzyme inhibitors, primary screen, biochemical, fluorescence, strain H37Rv. Fructose-bisphosphate aldolase (Mycobacterium tuberculosis (strain ATCC 25618 / H37Rv)), …. purified M. tuberculosis FBA, fluorescence read-out. 360,000 compounds, 2.3% hits. inhibition, % at 1 µM; in the data active = inhibition above about 27%;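 also: 0% = vehicle and 100% = reference inhibitor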
Target sequence (P9WQA3 whole entry, looked up): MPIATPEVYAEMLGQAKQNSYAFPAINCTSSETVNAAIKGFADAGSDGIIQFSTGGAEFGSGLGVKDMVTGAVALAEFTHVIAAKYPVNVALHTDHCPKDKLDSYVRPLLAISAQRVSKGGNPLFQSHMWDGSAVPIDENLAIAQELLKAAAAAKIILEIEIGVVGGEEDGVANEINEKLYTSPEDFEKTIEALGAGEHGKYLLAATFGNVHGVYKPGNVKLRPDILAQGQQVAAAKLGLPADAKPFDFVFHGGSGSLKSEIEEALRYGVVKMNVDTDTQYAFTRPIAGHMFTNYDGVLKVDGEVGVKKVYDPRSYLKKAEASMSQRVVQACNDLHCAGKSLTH
Bead autofluor = flagged as autofluorescent in microsphere protease counterscreen. AID 624483. fluorescence intensity (test concentration not listed). compound autofluorescence counterscreen, microsphere flow cytometry; stronger effect = higher value. 360,000 compounds, 3.1% hits; in the data active = fluorescence intensity above about 16000; inconclusive = no clear call, values can overlap the other calls
Anthrax LF inh2 = Bacillus anthracis LF protease inhibitors, primary screen, biochemical, multiplex microsphere, MLPCN library; multiplex microsphere protease cleavage assay; 360,000 compounds, 0.12% hits; Lethal factor (Bacillus anthracis), P15917; inhibition, % at 10 µM; also: plate controls were buffer without enzyme for full effect and enzyme alone for no effect
BoNT F protease = BoNT/F light chain protease inhibitors, primary screen, biochemical, flow cytometry, MLPCN library. Botulinum neurotoxin type F light chain protease (Clostridium botulinum). Multiplex microsphere protease cleavage assay. inhibition, % at 10 µM. 360,000 compounds, 0.22% hits; in the data active = inhibition above about 35%, passing the limit was not always enough; inconclusive = no clear call, values can overlap the other calls; also: plate controls were buffer without enzyme for full effect and enzyme alone for no effect
BoNT-A LC inh2 = BoNT/A light chain protease inhibitors, primary screen, biochemical, flow cytometry, MLPCN library; Botulinum neurotoxin type A light chain protease (Clostridium botulinum A str. ATCC 3502); multiplex microsphere protease substrate cleavage; inhibition, % at 10 µM; 360,000 compounds, 0.17% hits; AID 588499, 2011; also: plate controls were buffer without enzyme for full effect and enzyme alone for no effect
* marks the source's active call; other numbers are inactive results; u = inconclusive; x = no result given; + = active, no number. This is a sample that favours compounds with a hit; in the whole collection about 6.6% have one here. Rule as the data show it, unless noted: active = inhibition above about 30%; inconclusive = no clear call, values can overlap the other calls; inactive = below that.

SMILES | GDH-TPI inh | Mtb FBA inh | Bead autofluor | Anthrax LF inh2 | BoNT F protease | BoNT-A LC inh2
CCOc1cc(C=O)ccc1OCCn1c([N+](=O)[O-])cnc1C | 14.0 | 0.2 | 5845 | 0.8 | 6.0 | -0.2
Cc1ccccc1CSCCNS(C)(=O)=O | 7.5 | 0.6 | 17003* | -4.4 | -1.5 | -1.6
CN(Cc1nc2ccccc2c(=O)[nH]1)C(=O)c1ccc(S(=O)(=O)N(C)C)cc1 | -11.2 | -0.7 | 20390* | 0.7 | 1.1 | 1.2
OC(CSc1c(Cl)cccc1Cl)CN1CCN(c2ccccc2F)CC1 (configuration not stated) | 1.9 | -0.3 | 20273* | -2.4 | -5.5 | -0.5
CC(/C=N/NC(=O)c1cc(-c2ccncc2)nc2ccccc12)=C\c1ccco1 | 17.6 | 1.0 | 16302* | -6.3 | -0.7 | 1.2
Cc1ccc(/C=N/Nc2nc(N3CCCCC3)nc(N3CCCCC3)n2)o1 | 16.3 | 0.8 | 2210 | -1.5 | 2.4 | -0.7
COc1ccc(/C=C/C(=O)OCC(=O)NC2CCCCCC2)cc1 | 20.4 | -1.8 | 4229 | 3.8 | -3.8 | 0.1
O=C1c2ccccc2NC(c2ccc(O)c(O)c2)N1c1ccccc1Cl (configuration not stated) | 40.6* | 6.0 | 3764 | -17.5 | u | u
Cc1cc(C(=O)N/N=C/c2cccc([N+](=O)[O-])c2O)n[nH]1 | -0.7 | -5.0 | 2255 | -0.6 | -3.3 | -0.9
CN(C)S(=O)(=O)c1ccc(C(=O)NCC(C)(C)CN=C2NS(=O)(=O)c3ccccc32)cc1 | -6.7 | 3.2 | 3814 | 0.8 | -0.6 | -5.0
Cn1c(=O)c(-c2ccccc2)nn2c3ccccc3nc12 | 13.6 | -0.6 | 4794 | -6.9 | -4.0 | -0.8
Nc1nc(Nc2ccccc2)sc1C(=O)c1ccccc1 | 9.2 | -1.0 | 4145 | -3.4 | u | -2.1
Cc1cc(C)nc(OC(C(=O)O)C(OCC(C)C)(c2ccccc2)c2ccccc2)n1 (configuration not stated) | 5.7 | -1.8 | 3577 | -4.8 | -34.6 | 0.6
Cc1cccc(-n2cc(-c3ccccc3)[nH]c2=S)c1 | -0.4 | 0.1 | 3548 | -6.4 | 15.1 | -0.3
COc1ccc(S(=O)(=O)N2CCOCC2)cc1NC(=O)c1ccc(OC(F)F)cc1 | 1.8 | 3.1 | x | x | x | x
COc1cc(/C=C/C(=O)OCC(=O)NC2CCCCCCC2)ccc1O | 33.0* | 5.6 | 3990 | 6.3 | 1.0 | -0.7
CN(C)CCCNc1oc(/C=C/c2ccccc2)nc1C#N | 14.6 | 4.0 | 5401 | 3.1 | 1.1 | -0.3
O=C(N/N=C/c1ccccn1)NC12CC3CC(CC(C3)C1)C2 | 0.8 | -1.5 | x | x | x | x
Cn1c(=O)c2cc(NC(=O)NCc3ccccc3)ccc2n1Cc1ccc(Cl)cc1 | -7.1 | 123.3* | 3455 | -2.6 | -9.0 | 0.4
CCn1c(=N)n(CC(O)c2ccco2)c2ccccc21 (configuration not stated) | -1.3 | -0.9 | 28325* | -1.9 | -18.7 | -10.7
CCOC(=O)C1CCN(C(=O)c2cc3cc4ccc(C)cc4nc3o2)CC1 | 31.6* | 6.8 | 6337 | 1.8 | -2.5 | -0.2
CCCn1nnnc1NCc1ccccc1Cl | -2.4 | -1.0 | 3728 | -5.4 | -15.7 | -2.5
O=C1CC(N(C(=O)c2ccco2)c2ccc(F)cc2)C(=O)N1c1ccc(F)cc1 (configuration not stated) | 6.5 | 0.1 | 19184* | 1.3 | 11.4 | u
O=C(c1ccco1)N1CCN(c2ccc([N+](=O)[O-])cn2)CC1 | 30.7* | 2.5 | 5887 | 11.0 | 3.1 | 0.6
COc1cc(C(=O)N/C(=C\c2cn(C)c3ccccc23)C(=O)NCCCN2CCOCC2)cc(OC)c1OC | 27.7 | -3.5 | 4676 | -0.5 | -1.9 | -1.9
SMILES | GDH-TPI inh | Mtb FBA inh | Bead autofluor | Anthrax LF inh2 | BoNT F protease | BoNT-A LC inh2
NC(=O)c1nn(-c2ccccc2)nc1N | 4.9 | + | 3730 | -5.3 | -27.7 | -2.3
CC(=NCCO)c1c(O)n(C2CCCCC2)c(=O)[nH]c1=O | -1.5 | 2.2 | 3166 | 3.6 | -1.6 | 0.6
O=C(Nc1ccc(-n2nncc2-c2ccco2)cc1)c1cc2ccccc2oc1=O | 10.0 | 5.2 | 20140* | 0.6 | 7.0 | 1.8
COc1ccc(Nc2nc(N3CCCC3)nc(N3CCCC3)n2)c(OC)c1 | -3.6 | -1.4 | 20538* | -3.8 | -2.6 | -0.6
C=C(C)Cn1c(N2CCN(c3ccc(OC)cc3)CC2)nc2c1c(=O)n(C)c(=O)n2C | 5.6 | 2.9 | 3887 | 0.1 | -1.5 | -0.2
Cn1c(=O)n(C)c2cc(/C=N/NC(=S)NCc3ccccc3)ccc21 | 34.0* | 0.7 | 2456 | -0.3 | -4.6 | -0.1
Cc1ccc(S(=O)(=O)N2CCCCC2)c2nsnc12 | 3.0 | -0.6 | 4023 | -1.7 | -21.6 | -1.5
C=C(C)CSc1nc2ccccc2c(=O)n1-c1c(C)n(C)n(-c2ccccc2)c1=O | 5.0 | 1.4 | 3950 | -1.7 | -0.3 | -0.4
CC1(C)CC(=O)c2sc(NC(=O)C3COc4ccccc4O3)nc2C1 (configuration not stated) | 33.6* | 2.2 | 5893 | -13.4 | -13.5 | -1.1
CC(=O)Nc1c(Cl)cnn(-c2ccccc2)c1=O | 43.5* | 1.4 | x | x | x | x
c1csc(-c2ccnc3ncnn23)c1 | 24.0 | 160.2* | 2084 | -0.4 | 1.6 | 0.5
COc1cc(/C=N/N2CCN(c3ccccc3OC)CC2)ccc1O | 20.8 | -1.5 | 16130* | -5.0 | 0.4 | u
Cc1ccccc1-c1cccc([C@@H]2C[C@H]3C(CN2)CON3C)c1 (some centres not stated) | 7.3 | 1.1 | 3132 | -7.4 | -11.7 | -0.1
O=C(NC1CCCCC1)C(c1cccnc1)N(CCc1ccccc1)C(=O)Cc1cccs1 (configuration not stated) | 12.0 | 0.6 | 2482 | -0.5 | -6.9 | -0.5
Cc1cccc(OCc2ccccc2)n1 | 4.4 | 3.4 | 3658 | -2.7 | 11.4 | -0.2
Cc1ccc(CNC(=O)CCS(=O)(=O)c2cc(Br)cc3c2N(C(=O)C2CC2)CC3)o1 | 1.9 | -0.8 | 4750 | -1.3 | 8.4 | 0.0

Screening results as filed in PubChem.
